Source: PubChem
Sampled rows, rich in hits. Any-hit rate of the full collection: about 1.3%.
WRN helicase inh-1 = blocks human WRN helicase; 0.46% of 360,000 active; Potency, µM (highest dose often 114 µM), without a hit: top-dose activity change, negative = inhibition, hits mostly inhibitors; AID 651768; WRN helicase unwinding, fluorescent forked duplex, kinetic; note: potency is the fitted concentration of half-maximal effect; % is set by controls: 0 for no effect and ±100 for the full control effect; nearly all actives have a fitted effect of over 55% in size
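WRN at 20 nM final preincubated with compound 15 min at room temperature; reaction started with 100 nM fluorophore/quencher forked duplex oligonucleotide and 2 mM ATP final. Unwinding followed kinetically by red fluorescence (ex 525, em 598 nm).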
PGK inhibitor = T. brucei PGK inhibition; P07378; PGK/GAPDH coupled, Kinase-Glo luminescence, 60 min; Potency, µM (top dose mostly 57.5 µM), for the others: at the top dose activity change, negative = inhibition, hits mostly inhibitors; 0.043% of 380,000 active; AID 602233; note: potency is the fitted concentration of half-maximal effect; % is set by controls: 0 for no effect and ±100 for the full control effect; nearly all actives have a fitted effect of over 60% in size
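Recombinant glycosomal PGK reaction used 1,3-bisphosphoglycerate generated in-well by GAPDH (100nM final) in 100mM TEA pH 7.6, 5mM MgCl2, 0.01% Tween-20. After 60 minutes at room temperature, ATP was read by Kinase-Glo Plus luminescence end-point.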
FEN1 inh = human FEN1 inhibition; P39748; Recombinant FEN1 flap cleavage, fluorescence, 15 min; Potency, µM (titrated, usually from 114 µM), without a hit: at the top dose activity change, negative = inhibition, actives largely listed as inhibitors; 0.35% of 390,000 active; note: potency is the fitted concentration of half-maximal effect; % is set by controls: 0 for no effect and ±100 for the full control effect; nearly all actives have a fitted effect of over 65% in size
Target sequence (P39748 whole entry, looked up): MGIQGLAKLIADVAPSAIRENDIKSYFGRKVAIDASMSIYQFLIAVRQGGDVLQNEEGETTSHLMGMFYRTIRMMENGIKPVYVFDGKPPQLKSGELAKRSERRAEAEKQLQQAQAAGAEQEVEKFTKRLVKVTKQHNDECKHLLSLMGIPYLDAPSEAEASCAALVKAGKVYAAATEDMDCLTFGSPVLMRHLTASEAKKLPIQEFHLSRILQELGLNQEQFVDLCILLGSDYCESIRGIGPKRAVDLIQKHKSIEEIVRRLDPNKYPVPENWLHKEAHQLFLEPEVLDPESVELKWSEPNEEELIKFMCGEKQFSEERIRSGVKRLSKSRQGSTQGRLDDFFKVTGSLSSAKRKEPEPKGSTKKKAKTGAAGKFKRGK
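Nuclease activity of 10 nM FEN1 was measured after 15 min of room-temperature exposure to titrated compounds, by adding 50 nM flap substrate and reading plates at 0 and 15 min.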
Pin1 inh = blocks the human prolyl isomerase Pin1. Q13526. 0.009% of 390,000 active. Potency, µM (series often up to 115 µM), without a hit: at the top dose activity, negative = inhibition, usual class: inhibitors. Pin1 FP peptide displacement, HiFluor488, 10 min; active = well fitted inhibition curve with a large enough effect in the polarisation, with a control signal flat, not every such curve was filed as active; inconclusive = small, poorly fitted or top-dose-only effect, or effect the other way, or a change in a side signal; inactive = no such curve, though single readings can be large or run the other way; the % refers to the polarisation; note: potency is the fitted concentration of half-maximal effect; % is set by controls: 0 for no effect and ±100 for the full control effect
Target sequence (Q13526 whole entry, looked up): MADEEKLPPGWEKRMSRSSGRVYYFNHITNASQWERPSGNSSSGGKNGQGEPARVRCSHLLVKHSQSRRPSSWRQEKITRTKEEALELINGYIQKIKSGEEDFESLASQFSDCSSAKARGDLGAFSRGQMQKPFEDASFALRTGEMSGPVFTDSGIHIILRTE
GRP78 ERSR act = induces the endoplasmic reticulum stress response in human glioma cells. AID 602332. Potency, µM, inactives show at the highest dose activation, actives largely listed as activators. U87-MG GRP78 promoter luciferase reporter, 16 h. 0.02% of 420,000 active; note: potency is the fitted concentration of half-maximal effect; series mostly up to about 76 µM; % of control where 0% means no effect; nearly all actives have a fitted effect of over 35% in size
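Stably transfected U87-MG glioma cells carrying a GRP78-based luciferase sensor; 16 h compound incubation. Luminescence end-point read 10 min after Bright-Glo addition at room temperature.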
PI5P4Ka inh = inhibitors of human PI5P4K alpha; P48426; PI5P4Kalpha enzyme, ADP-Glo luminescence, 60 min; active compounds read low; max response, %; 1.2% of 330,000 active; active = max response of -50% or lower; inconclusive = between -30% and -50%; inactive = -30% or higher; note: value at the top dose of about 77 µM; % is set by controls: 0 for no effect and ±100 for the full control effect
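Compounds were pin-transferred onto PI5P4Kalpha and substrate in HEPES pH 7.4 buffer with EGTA, CHAPS and 5% DMSO. ATP (5 microM final) started the reaction, which ran 60 minutes at room temperature before ADP-Glo detection.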
WRN helicase inh-2 = confirmation of human WRN helicase inhibitors | WRN helicase DNA unwinding, fluorescence kinetic | Potency, µM (titrated, usually from 57.1 µM), for the others: at the top dose activity, negative = inhibition, hits mostly inhibitors | AID 720497 | 63% of 610 active | shares compounds with WRN helicase inh-1; note: potency is the fitted concentration of half-maximal effect; nearly all actives have a fitted effect of over 65% in size
TO displacement = DNA binding via thiazole orange displacement. shares compounds with WRN helicase inh-1. thiazole orange DNA binding displacement, fluorescence. Potency, µM (titrated, usually from 57.1 µM), without a hit: top-dose activity change, negative = inhibition, hits mostly inhibitors. 10% of 610 active. AID 720499;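 note: drop in dye fluorescence marks compound binding to DNA; potency is the fitted concentration of half-maximal effect; % is set by controls: 0 for no effect and ±100 for the full control effect; nearly all actives have a fitted effect of over 60% in size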
BLM counter = counter-screen for WRN helicase inhibitors: human BLM helicase inhibition; shares compounds with WRN helicase inh-1; Recombinant BLM helicase DNA unwinding, red fluorescence; Potency, µM (top dose mostly 57.1 µM), inactives show at the highest dose activity change, negative = inhibition, hits mostly inhibitors; 60% of 610 active; note: potency is the fitted concentration of half-maximal effect; nearly all actives have a fitted effect of over 60% in size
ADP-Glo interf = counter-screen for PI5P4K inhibitors: ADP-Glo detection interference, no enzyme. AID 743285. ADP-Glo detection counter-screen, luciferase luminescence, no enzyme. Potency, µM (doses to about 76.9 µM), inactives show at the highest dose activity change, negative = inhibition, usual class: inhibitors. shares compounds with PI5P4Ka inh. 1,100 tested, under 10 active
An asterisk follows results filed as active; ? = inconclusive; / = no result shown; [ ] = dose if it differs, or a comment. Unless noted, calls come from the whole dose curve; as a rule, active = well fitted curve in the direction sought with a large enough effect; inconclusive = small, poorly fitted or top-dose-only effect, or another doubt; inactive = no such curve, though single readings can be large; an effect the other way counts as inactive or inconclusive.

SMILES	WRN helicase inh-1	PGK inhibitor	FEN1 inh	Pin1 inh	GRP78 ERSR act	PI5P4Ka inh	WRN helicase inh-2	TO displacement	BLM counter	others
CC[C@H](OC(C)=O)C(C[C@H](C)NC)(c1ccccc1)c1ccccc1	/	/	/	/	-6.0%	/	/	/	/
O=C1NC(=O)C(=Cc2ccccc2OCCOc2ccc([N+](=O)[O-])cc2)C(=O)N1	35.5µM*	-9.3%	?	0.7%	1.8%	?	?	-16.3%	?
Cc1ccccc1N1C(=O)NC(=O)/C(=C\c2ccc3c(c2)CCCN3Cc2ccccc2)C1=O	13.4µM*	-8.9%	-35.8%	?	?	-64.6*	?	6.8%	24.1µM*
CCc1ccc(-n2c(O)c(/C=N/N3CCCCC3c3cccnc3)c(=O)[nH]c2=O)cc1 (configuration not stated)	-7.1%	7.9%	16.9%	-7.4%	-1.1%	3.8	/	/	/
CC(C)N1C(=O)/C(=C/C=C/c2ccco2)C(=O)N(Cc2ccco2)C1=O	35.5µM*	?	56.2µM*	?	?	-68.5*	17.1µM*	-2.4%	8.57µM*
CC(C)Oc1ccc(C(=O)Nc2ccc3c(c2)CCCN3C(=O)c2cccs2)cc1	/	-13.0%	-7.9%	64.5%	-3.4%	/	/	/	/
C[n+]1cc(P(=S)(c2ccccc2)c2ccccc2)n2ccccc21	/	/	/	-3.0%	/	/	/	/	/
C=CCN1C(=O)/C(=C/c2cccs2)C(=O)NC1=S	0.474µM*	2.6%	-7.8%	26.9%	-15.2%	-85.7*	-17.2%	1.6%	?
CO/C=C(/C(=O)OC)c1ccccc1Oc1cc(Oc2ccccc2C#N)ncn1	/	/	/	/	-3.3%	/	/	/	/
Cc1cc(/C=C2/C(=O)NC(=O)N(c3ccc(Br)cc3)C2=O)c(C)n1C	-10.3%	-0.9%	1.7%	?	0.2%	-14.7	/	/	/
CN(C)c1ccc(/C=C/c2cc[n+](C)c3ccccc23)cc1	35.5µM*	?	35.5µM*	9.5%	-10.4%	-25.8	17.1µM*	15.2µM*	21.5µM*
Nc1ncnc2c1ncn2[C@@H]1O[C@H](COP(=O)(O)OP(=O)(O)OP(=O)(O)O)[C@H]2OC3(O[C@H]21)C([N+](=O)[O-])=CC(=[N+]([O-])[O-])C=C3[N+](=O)[O-] (some centres not stated)	/	/	/	/	6.6%	/	/	/	/
COC(=O)C1=C(c2ccc(F)cc2F)C[C@@H]2CC[C@H]1N2C(=O)NC1Cc2ccccc2C1	-4.0%	-0.6%	-16.3%	-0.1%	-0.9%	-84.4*	/	/	/	ADP-Glo interf=-1.7%
O=[N+]([O-])c1cc(S(=O)(=O)c2ccc(O)c([N+](=O)[O-])c2)ccc1O	?	?	?	?	-1.9%	-64.2*	19.2µM*	-9.7%	?
CCN1C(=O)C(=C/C=C/c2ccco2)C(=O)N(CC)C1=S	28.2µM*	?	22.4µM*	?	-4.4%	-97.3*	21.5µM*	98.4%	19.2µM*
C=CCOc1ccc(CC2C(=O)N(C)C(=O)N(C)C2=O)cc1	-6.6%[11.6 µM]	-15.7%	2.8%	0.7%	0.0%	?	/	/	/
CCCOC(=O)Nc1ccc([As](=O)(O)O)cc1NC(=O)OCCC	6.2%	6.6%	15.2%	-3.2%	-12.3%	-1.3	/	/	/
CC[C@H](O)C(C[C@H](C)N(C)C)(c1ccccc1)c1ccccc1	/	/	/	/	-4.6%	/	/	/	/
CCOC(=O)Nc1ccc(NCc2ccc(F)cc2)nc1N	-0.9%[11.6 µM]	-1.6%	?	?	-3.8%	-50.2*	/	/	/	ADP-Glo interf=-4.9%
O=C1[O][Sb-]23[O]C(=O)C([O]2)C2[O][Sb-]4([O]C(=O)C([O]4)C1[O]3)[O]C2=O	/	/	/	/	-11.2%	/	/	/	/
COc1ccc(C(c2nnnn2-c2ccc3c(c2)OCCO3)N2CCC(n3c(=O)[nH]c4ccccc43)CC2)cc1 (configuration not stated)	-5.2%	/	/	/	-3.0%	-2.6	/	/	/	ADP-Glo interf=4.2%
Cn1cccc1/C=C1\C(=O)NC(=O)N(Cc2ccccc2Cl)C1=O	39.8µM*	-11.8%	?	-12.2%	-5.3%	-68.8*	?	-14.8%	17.1µM*
